Test results from PubChem BioAssay.
A number with no mark means an inactive call. The source made the active and inactive calls.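 How the source made its calls: active means growth inhibition above 50% at the single 2 µM test dose, taken to imply half-maximal potency below 2 µM; inactive means the rest.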

test: antimalarial activity against Dd2 strain (AID 2302);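 further: 0% = DMSO untreated growth and 100% = chloroquine plus artemisinin killed control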; settings: P. falciparum Dd2 in RBCs, LDH growth readout, 72 h; at 2 µM; active compounds read high

SMILES	growth inhibition
O=[N+]([O-])c1ccc(-n2nc(Cc3ccccc3)n(Cc3cccc(F)c3)c2=S)c(C(F)(F)F)c1	100% (active)
O=C(NCCN1CCC(c2ncc(-c3ccccc3)o2)CC1)c1ccc(NC(=O)c2ccc(Cl)cc2)cc1	80% (active)
CC(C)c1sc(N2CCN(C)CC2)nc1C(=O)Nc1cccc2c1CCCC2	50% (active)
Cc1ccccc1NC(=O)C1CSCN1C(=O)OCc1ccccc1 (stereo not given)	-1%
COc1ccc2ncc(F)c(CCN3C[C@H](CNCc4cc(F)c5c(c4)NC(=O)CO5)[C@H](O)C3)c2n1	23%
COc1cc(Br)ccc1N1CCN(CCCCNC(=O)c2ccc(NC(=O)c3ccc(Cl)cc3)cc2)CC1	33%
CC(C)CCN1CCC(Oc2ccc(NC(=O)c3ccc4ncccc4c3)cc2Cl)C1 (stereo not given)	14%
CC(C)Cc1c(O)nc(SCCN2CCOCC2)[nH]c1=O	-5%
O=C(Nc1cccc(CN2CCCN(Cc3ccc(F)cc3)CC2)c1)c1ccc(Cl)c(Cl)c1	17%
CCC[C@@H]([C@@H](CC1CCCCC1)C(=O)N[C@H](C(=O)Nc1nccs1)[C@H](C)O)N(O)C=O	75% (active)
O=C(Nc1ccc(C(=O)N2CCN(CCN3CCN(c4cccc(C(F)(F)F)c4)CC3)CC2)cc1)c1ccc(OC(F)(F)F)cc1	25%
c1ccc(CNc2nc(NCCc3cnc[nH]3)nc(NCc3cccc4ccccc34)n2)cc1	1%
COc1ccc(C2CCN(CCCCNC(=O)c3ccc(NC(=O)c4ccc(Cl)cc4)cc3)CC2)c(C)c1	35%
c1cncc(Oc2ccc(Nc3ccnc4cc(-c5cccc(CN6CCOCC6)c5)ccc34)cc2)c1	100% (active)
C[C@@H](COc1ccc(-c2ccccc2)cc1)CON1C(N)=NC(N)=NC1(C)C	96% (active)
CC(CCON1C(N)=NC(N)=NC1(C)C)c1ccc(Cl)c(Cl)c1 (stereo not given)	97% (active)
CCOc1ccc(Br)cc1/C=C/C(=O)Nc1ccc(C2CCN(C)CC2)cc1	71% (active)
CN(C)CCNC(=O)c1ccc2c(c1)n(C1CCN(S(=O)(=O)c3ccc(-c4ccccc4)cc3)CC1)c(=O)n2CC1CCCCC1	66% (active)
CC(=O)Nc1ccc(CN2CCN(C(c3ccc(F)cc3)c3ccc(F)cc3)CC2)cc1	79% (active)
Cc1cc(=O)oc2c1ccc1oc(C(O)c3ccc(Cl)cc3)c(C)c12 (stereo not given)	96% (active)

SMILES	growth inhibition
Cc1ccc2c(c1C)NC(=O)C21NN=C(c2ccccc2)S1 (stereo not given)	65% (active)
CCC(C)NC(=O)Nc1ccc(-c2cccc(-c3nc4ccccc4[nH]3)c2)cc1 (stereo not given)	37%
CN(C)CC1c2[nH]c3ccccc3c2CCN1C(=O)Nc1ccc(Cl)c(Cl)c1 (stereo not given)	32%
O=C(Nc1cccc(-c2cccc(-c3nc4ccc(F)cc4[nH]3)c2)c1)Nc1ccc2c(c1)OCO2	49%
CCN(CC)CC#Cc1ccc2[nH]c(C)c(Cl)c(=O)c2c1	95% (active)
COc1cc(Cc2cnc(NCCN3CCNCC3)nc2N)ccc1OCc1ccc(C(F)(F)F)cc1	4%
NC(=O)C1CCN(Cc2cccc(-c3ccc(-c4nc5ccc(C(F)(F)F)cc5[nH]4)cc3)c2)CC1	94% (active)
C=CCc1cc(Br)ccc1OCCCON1C(N)=NC(N)=NC1(C)C	97% (active)
CC(C)(C)c1ccc(CNCCOc2ccc(Nc3nnc(-c4ccc(-c5ncc[nH]5)cc4)o3)c3ccccc23)cc1	88% (active)
COc1ccc(C=NNc2cc(C)nc3c(C)cccc23)c2ccccc12	98% (active)
COc1ccc2nc3cc(Cl)ccc3c(NCCCCN3CCNCC3)c2c1	75% (active)
CC(C)CN1CCCN(Cc2cccc(NC(=O)c3ccc(-c4ccccc4)cc3)c2)CC1	24%
CCCOc1ccccc1C(=O)Nc1nonc1-c1ccc(OCC)c(OCC)c1	89% (active)
CCN(CCCN1CCCCC1)c1cc(C)nc(Nc2cc(C)ccc2C)n1	42%
Nc1ncnc2nc(-c3ccc(F)cc3)cc(-c3ccc(NC(=O)c4ccccc4)cc3)c12	97% (active)
CCCNCc1ccc(-c2ccc(CN(CCOC)C(=O)c3cccc(C#N)c3)cc2)nc1	14%
COc1cccc2c(NCCNc3ccnc4c(OC)cccc34)ccnc12	86% (active)
CN(C)CCNCc1ccc(-c2ccc(-c3nc4ccccc4[nH]3)s2)cc1	100% (active)
Clc1ccc(-c2cc3c(NCc4ccncc4)nccc3s2)cc1	8%
CNC(=O)C1Cc2c([nH]c3cc(Cl)ccc23)C2(CCN(CCc3ccccc3)CC2)N1 (stereo not given)	3%
